In the supplement of paper PMC11732987, “Enantioselective OTUD7B fragment discovery through chemoproteomics screening and high-throughput optimisation” (Communications Chemistry, 2025):

How the values were obtained:
Test in all cases: log2 ratio of Biotin-Ahx-Ub-VS probe labelling (fragment/DMSO); higher = less target engagement (more negative = stronger competition), active = hit call of the paper (q ≤ 0.05, log2 ratio ≤ -1)
Details in all cases: compound concentration: 200 uM; treatment time: 3 h
USP9X = USP9X (UniProt Q93008)
USP9X, sequence (Q93008 whole entry, the tested form may be a part): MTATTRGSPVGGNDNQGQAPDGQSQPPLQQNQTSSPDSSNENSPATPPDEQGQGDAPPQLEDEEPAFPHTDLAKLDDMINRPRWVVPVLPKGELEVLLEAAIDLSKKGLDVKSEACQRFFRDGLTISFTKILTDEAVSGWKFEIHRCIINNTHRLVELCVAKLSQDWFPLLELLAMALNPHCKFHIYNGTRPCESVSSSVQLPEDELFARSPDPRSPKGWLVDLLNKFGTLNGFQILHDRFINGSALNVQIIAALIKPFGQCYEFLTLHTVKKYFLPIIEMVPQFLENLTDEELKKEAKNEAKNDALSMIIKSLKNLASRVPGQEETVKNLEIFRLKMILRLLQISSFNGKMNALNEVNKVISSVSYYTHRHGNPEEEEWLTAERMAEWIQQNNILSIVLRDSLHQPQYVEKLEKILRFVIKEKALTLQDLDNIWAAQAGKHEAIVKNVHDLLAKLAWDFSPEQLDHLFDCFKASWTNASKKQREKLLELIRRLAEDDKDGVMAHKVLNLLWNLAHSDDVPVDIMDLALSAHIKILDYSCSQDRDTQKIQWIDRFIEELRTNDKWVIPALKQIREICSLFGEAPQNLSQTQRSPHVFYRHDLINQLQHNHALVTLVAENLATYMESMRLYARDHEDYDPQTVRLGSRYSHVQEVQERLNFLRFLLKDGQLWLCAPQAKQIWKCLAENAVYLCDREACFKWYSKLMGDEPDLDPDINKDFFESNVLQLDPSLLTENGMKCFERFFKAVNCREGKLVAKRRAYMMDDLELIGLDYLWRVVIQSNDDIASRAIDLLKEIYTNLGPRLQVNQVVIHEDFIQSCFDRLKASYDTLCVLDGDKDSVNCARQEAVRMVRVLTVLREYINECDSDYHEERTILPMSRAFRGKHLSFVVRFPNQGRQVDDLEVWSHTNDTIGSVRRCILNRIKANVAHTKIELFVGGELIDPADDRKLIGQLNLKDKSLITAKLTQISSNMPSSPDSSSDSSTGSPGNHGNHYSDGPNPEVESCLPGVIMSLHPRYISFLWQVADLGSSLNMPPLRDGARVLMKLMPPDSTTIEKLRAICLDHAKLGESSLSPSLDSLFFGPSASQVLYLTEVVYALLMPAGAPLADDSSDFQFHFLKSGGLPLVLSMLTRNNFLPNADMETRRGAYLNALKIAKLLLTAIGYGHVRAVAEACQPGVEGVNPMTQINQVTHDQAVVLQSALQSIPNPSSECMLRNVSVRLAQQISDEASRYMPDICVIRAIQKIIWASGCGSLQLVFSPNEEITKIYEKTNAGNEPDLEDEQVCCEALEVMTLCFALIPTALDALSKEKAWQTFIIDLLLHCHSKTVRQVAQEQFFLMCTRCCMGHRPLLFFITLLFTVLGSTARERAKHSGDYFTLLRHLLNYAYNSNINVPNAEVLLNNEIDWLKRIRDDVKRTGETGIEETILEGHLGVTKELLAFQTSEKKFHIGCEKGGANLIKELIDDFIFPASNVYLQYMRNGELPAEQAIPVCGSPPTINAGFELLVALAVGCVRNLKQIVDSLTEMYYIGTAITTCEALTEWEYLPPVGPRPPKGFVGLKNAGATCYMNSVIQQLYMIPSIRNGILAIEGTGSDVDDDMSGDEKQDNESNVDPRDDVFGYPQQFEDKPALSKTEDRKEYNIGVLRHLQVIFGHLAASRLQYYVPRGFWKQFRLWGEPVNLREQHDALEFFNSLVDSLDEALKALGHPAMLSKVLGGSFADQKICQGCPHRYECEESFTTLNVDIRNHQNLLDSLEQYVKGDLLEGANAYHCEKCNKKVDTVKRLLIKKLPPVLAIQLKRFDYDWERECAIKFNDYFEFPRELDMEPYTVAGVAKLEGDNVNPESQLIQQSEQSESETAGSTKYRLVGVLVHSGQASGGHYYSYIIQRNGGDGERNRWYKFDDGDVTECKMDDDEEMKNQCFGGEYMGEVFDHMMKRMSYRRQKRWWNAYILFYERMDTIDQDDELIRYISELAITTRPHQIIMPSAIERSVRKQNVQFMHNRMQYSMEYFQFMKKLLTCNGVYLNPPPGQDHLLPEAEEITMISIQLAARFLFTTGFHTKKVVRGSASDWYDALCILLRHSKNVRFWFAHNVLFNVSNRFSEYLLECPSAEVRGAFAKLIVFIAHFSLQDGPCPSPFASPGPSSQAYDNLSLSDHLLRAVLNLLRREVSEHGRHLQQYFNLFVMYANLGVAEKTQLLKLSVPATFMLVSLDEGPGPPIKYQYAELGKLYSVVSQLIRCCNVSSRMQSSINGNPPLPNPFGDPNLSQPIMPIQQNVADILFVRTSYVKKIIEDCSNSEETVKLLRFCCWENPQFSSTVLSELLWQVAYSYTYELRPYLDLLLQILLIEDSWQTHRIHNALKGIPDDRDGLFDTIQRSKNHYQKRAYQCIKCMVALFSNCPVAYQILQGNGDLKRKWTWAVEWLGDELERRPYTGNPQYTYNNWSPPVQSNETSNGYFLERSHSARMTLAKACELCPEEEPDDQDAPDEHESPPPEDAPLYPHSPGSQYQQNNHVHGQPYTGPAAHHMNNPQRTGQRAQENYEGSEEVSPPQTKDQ
Procedure, shortened: (§1)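 In triplicate, 495 µg of HEK293T lysate per sample was incubated with fragment at 200 µM or vehicle for 3 h. Biotin-Ahx-Ub-VS was then added to 0.5 µM final for 1 h, and labelled DUBs were captured with NeutrAvidin, digested with LysC and trypsin, and measured by diaPASEF LC-MS/MS. Data are average log2 fragment/vehicle ratios by unpaired t-test from global-median-normalised Spectronaut label-free quantities, restricted to proteins with ≥2 unique peptides.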

UniProt O00487 = molecular target: UniProt O00487
UniProt O00487, sequence (O00487 whole entry): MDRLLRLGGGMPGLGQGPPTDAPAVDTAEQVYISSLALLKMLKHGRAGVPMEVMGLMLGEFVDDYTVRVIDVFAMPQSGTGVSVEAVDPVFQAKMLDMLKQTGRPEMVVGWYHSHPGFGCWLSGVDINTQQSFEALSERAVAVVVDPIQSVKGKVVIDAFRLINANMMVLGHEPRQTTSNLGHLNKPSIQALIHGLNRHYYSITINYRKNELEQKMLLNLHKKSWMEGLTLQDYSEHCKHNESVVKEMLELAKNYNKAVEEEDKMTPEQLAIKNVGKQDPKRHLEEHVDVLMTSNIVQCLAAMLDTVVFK
Procedure, shortened: as §1

UniProt O00507 = molecular target: UniProt O00507
Procedure, shortened: as §1

UniProt P51784 = molecular target: UniProt P51784
UniProt P51784, sequence (P51784 whole entry): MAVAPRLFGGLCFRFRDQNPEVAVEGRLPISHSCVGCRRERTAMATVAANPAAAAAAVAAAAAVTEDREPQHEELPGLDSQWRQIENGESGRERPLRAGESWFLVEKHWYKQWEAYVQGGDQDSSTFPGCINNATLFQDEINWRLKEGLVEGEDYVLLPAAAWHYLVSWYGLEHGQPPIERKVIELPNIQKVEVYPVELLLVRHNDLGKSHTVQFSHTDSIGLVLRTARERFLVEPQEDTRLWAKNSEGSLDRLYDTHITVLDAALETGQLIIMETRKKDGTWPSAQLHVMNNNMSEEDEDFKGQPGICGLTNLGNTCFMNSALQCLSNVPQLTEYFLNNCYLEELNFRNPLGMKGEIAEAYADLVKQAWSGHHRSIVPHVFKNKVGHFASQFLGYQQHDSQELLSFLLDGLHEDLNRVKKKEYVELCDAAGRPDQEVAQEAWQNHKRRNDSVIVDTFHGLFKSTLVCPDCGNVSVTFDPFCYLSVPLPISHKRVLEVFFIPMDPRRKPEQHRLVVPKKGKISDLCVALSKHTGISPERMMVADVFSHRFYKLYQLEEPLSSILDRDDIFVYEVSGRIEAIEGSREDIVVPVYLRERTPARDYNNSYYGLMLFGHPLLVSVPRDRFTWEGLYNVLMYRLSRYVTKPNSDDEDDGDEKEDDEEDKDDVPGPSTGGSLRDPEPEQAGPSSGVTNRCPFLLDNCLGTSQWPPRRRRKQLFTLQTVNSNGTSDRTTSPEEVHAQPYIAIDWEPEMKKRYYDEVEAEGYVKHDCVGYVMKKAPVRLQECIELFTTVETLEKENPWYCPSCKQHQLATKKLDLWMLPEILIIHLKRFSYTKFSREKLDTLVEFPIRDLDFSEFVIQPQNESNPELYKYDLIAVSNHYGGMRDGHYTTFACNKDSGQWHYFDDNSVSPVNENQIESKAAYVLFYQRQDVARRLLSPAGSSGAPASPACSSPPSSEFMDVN
Procedure, shortened: as §1

UniProt Q5T2D3 = molecular target: T1, UniProt Q5T2D3
T1 sequence (whole entry): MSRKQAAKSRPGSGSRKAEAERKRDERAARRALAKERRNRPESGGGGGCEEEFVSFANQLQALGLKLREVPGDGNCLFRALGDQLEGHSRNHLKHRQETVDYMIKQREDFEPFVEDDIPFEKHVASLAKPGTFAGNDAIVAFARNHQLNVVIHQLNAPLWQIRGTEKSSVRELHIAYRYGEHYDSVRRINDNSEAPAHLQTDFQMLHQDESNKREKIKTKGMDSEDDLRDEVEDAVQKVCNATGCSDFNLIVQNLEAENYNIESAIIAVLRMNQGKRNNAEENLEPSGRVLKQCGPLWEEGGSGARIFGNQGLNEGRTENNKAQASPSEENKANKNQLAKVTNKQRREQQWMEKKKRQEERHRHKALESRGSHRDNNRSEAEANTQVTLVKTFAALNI
Procedure, shortened: as §1

UniProt Q8TE49 = molecular target: T2, UniProt Q8TE49
T2 sequence (whole entry): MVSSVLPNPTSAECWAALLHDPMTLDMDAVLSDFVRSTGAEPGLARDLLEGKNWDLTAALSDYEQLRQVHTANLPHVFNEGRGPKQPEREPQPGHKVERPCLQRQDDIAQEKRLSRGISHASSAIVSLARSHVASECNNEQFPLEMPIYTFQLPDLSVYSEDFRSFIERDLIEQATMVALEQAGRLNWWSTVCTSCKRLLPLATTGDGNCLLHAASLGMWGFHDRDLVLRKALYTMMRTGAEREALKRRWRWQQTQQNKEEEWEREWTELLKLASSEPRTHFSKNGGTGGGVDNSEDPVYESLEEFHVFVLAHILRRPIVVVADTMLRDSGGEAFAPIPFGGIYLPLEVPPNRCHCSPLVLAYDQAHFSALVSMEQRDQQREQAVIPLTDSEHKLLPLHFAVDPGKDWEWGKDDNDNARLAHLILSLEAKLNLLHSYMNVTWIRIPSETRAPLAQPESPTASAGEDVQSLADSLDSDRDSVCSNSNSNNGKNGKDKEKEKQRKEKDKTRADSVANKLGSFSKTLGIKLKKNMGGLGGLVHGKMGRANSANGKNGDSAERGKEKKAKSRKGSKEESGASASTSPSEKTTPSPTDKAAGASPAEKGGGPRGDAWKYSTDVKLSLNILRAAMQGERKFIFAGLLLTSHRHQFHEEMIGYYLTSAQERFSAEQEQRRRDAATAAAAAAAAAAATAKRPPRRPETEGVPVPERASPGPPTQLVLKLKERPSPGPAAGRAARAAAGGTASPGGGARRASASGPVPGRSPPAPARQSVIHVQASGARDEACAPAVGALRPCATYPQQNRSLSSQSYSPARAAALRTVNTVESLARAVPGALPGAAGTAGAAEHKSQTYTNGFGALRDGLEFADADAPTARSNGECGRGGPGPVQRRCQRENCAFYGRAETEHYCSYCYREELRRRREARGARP
Procedure, shortened: as §1

UniProt Q9P2H5 = molecular target: T3, UniProt Q9P2H5
T3 sequence (whole entry): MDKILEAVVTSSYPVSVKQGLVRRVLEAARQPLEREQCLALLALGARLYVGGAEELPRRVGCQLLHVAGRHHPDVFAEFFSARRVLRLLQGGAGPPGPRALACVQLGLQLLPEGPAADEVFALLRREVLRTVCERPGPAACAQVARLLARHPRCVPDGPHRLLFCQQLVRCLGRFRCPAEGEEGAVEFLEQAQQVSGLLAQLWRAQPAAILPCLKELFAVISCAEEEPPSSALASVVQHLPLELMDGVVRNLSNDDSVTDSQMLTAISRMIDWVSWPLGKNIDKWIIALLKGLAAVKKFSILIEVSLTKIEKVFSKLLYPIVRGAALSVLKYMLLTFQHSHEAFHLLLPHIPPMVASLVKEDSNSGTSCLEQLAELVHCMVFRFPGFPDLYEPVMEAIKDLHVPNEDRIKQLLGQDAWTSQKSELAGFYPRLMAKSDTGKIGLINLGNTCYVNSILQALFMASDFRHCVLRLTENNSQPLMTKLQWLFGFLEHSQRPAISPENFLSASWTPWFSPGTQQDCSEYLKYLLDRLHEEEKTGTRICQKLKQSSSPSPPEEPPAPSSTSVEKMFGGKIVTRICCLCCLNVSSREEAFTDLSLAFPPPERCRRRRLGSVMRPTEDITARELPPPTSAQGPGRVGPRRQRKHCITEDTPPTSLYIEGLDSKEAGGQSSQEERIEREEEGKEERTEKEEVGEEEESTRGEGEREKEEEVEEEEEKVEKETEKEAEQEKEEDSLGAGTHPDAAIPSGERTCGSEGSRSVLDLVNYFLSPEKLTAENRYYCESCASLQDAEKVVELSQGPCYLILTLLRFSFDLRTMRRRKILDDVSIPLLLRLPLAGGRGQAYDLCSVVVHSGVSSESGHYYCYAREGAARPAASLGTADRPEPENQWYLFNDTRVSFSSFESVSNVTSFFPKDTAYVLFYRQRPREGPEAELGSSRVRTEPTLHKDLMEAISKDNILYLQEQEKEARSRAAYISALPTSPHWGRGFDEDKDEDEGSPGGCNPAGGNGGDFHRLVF
Procedure, shortened: as §1

UniProt Q9UGI0 = molecular target: T4, UniProt Q9UGI0
T4 sequence (whole entry): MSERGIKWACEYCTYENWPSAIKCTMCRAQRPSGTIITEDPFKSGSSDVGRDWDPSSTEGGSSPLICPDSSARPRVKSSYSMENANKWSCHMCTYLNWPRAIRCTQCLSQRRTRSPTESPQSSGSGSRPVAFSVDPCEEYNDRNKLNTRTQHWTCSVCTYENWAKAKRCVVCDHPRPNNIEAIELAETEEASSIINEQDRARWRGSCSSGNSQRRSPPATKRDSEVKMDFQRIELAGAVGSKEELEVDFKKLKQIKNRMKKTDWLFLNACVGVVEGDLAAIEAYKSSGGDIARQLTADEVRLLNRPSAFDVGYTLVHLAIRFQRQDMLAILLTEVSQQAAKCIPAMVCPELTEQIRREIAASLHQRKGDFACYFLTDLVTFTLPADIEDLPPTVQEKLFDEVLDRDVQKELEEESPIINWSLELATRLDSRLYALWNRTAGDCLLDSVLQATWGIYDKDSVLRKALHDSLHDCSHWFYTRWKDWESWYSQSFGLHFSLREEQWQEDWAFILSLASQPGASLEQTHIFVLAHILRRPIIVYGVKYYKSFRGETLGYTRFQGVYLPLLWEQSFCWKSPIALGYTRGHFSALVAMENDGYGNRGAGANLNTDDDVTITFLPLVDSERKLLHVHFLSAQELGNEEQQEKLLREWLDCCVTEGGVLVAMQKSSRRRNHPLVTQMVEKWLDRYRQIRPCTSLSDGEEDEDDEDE
Procedure, shortened: as §1

YOD1 = molecular target: T5, YOD1 (UniProt Q5VVQ6)
T5 sequence (whole entry): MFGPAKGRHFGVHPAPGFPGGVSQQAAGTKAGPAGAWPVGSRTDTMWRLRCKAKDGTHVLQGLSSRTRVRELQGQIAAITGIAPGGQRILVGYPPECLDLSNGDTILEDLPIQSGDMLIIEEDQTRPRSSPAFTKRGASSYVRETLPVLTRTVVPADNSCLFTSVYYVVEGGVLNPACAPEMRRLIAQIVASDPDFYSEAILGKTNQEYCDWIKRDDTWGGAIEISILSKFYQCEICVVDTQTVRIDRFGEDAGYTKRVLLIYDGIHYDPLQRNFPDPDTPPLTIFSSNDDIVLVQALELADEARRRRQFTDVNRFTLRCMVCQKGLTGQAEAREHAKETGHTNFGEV
Procedure, shortened: as §1

Measured: log2 ratio of Biotin-Ahx-Ub-VS probe labelling

O=C(CCl)N1CCOC2(CCC2)CC1
active: UniProt Q9UGI0 -1.19
inactive: USP9X -0.0935 | UniProt O00487 0.0511 | UniProt O00507 -0.268 | UniProt P51784 -0.147 | UniProt Q5T2D3 -0.0132 | UniProt Q8TE49 -0.472 | UniProt Q9P2H5 -0.184 | YOD1 -0.0502
